# Source: PubChem BioAssay
# Hits are enriched below; roughly 4.6% of the tested compounds scored in any of these assays.
# PNC assembly inh = inhibitors of perinucleolar compartment assembly. actives 3.1% (n = 140,000). PC3M PTB-GFP, PNC prevalence imaging, 16 h; stronger effect = lower value. activity change (PNC), negative = inhibition, % at 10 µM;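 active = readout at or below -70, meaning at least 70% loss of cells showing the perinucleolar compartment, a nuclear body marking cancer cells; inconclusive = readout between -30 and a set limit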
#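 Read-out is percentage of cells bearing a perinucleolar compartment, from automated 20x imaging of fixed, Hoechst-stained PC3M PTB-GFP cells. Cells were seeded 4 h, then exposed 16 h to compound (23 nl of library stock) in duplicate plates.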
# TRb-SRC2 inh = inhibitors of human thyroid hormone receptor beta-SRC2 interaction; P10828; TRbeta-SRC2 peptide binding, fluorescence polarization; receptor liganded with 1 µM T3; Potency, µM (doses to about 106 µM), most hits filed as inhibitors; actives 0.065% (n = 280,000); AID 1469; note: nearly all actives have a fitted effect of over 50% in size
# Target sequence (P10828 whole entry, looked up): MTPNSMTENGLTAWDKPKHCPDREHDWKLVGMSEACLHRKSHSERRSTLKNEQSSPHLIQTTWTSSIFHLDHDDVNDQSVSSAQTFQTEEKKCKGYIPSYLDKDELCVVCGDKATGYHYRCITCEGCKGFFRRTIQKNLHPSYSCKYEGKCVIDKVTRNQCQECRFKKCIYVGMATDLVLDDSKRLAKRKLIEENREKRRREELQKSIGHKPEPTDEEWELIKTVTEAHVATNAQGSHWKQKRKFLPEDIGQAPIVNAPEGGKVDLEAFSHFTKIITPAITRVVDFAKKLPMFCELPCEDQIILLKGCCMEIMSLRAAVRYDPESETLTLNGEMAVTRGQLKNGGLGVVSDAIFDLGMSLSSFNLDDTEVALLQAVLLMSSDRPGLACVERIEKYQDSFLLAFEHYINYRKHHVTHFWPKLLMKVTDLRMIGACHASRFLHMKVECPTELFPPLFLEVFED
#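 Human TRb ligand-binding domain (0.6 uM) is mixed with 20 nM Texas Red SRC2 peptide and 1 uM T3; after compound addition and 5 hr at ambient temperature, polarization is measured and normalized to unbound and bound controls.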
# TexasRed fluor = counter-screen for TRb-SRC2 inhibitors: fluorescence interference; TRb/SRC2 Texas Red total fluorescence interference; Potency, µM (highest dose often 106 µM); actives 0.29% (n = 280,000); active = well fitted curve in either direction with a large enough effect; inconclusive = small, poorly fitted or top-dose-only effect
#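 Flags fluorescent or light-absorbing compounds by total fluorescence, S + 2P, at 555 nm excitation and 632 nm emission. Mixture: 20 nM Texas Red SRC2 peptide, 0.6 uM human TRb LBD, 1 uM T3, 5% DMSO; compound exposure 5 h at ambient temperature.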
# Tau FP inhib = inhibitors of human tau fibril formation. Potency, µM (series often up to 57.7 µM), usual class: inhibitors. actives 0.39% (n = 280,000). P10636. AID 1468. K18 P301L tau heparin fibrillization, Alexa594 FP, 6 h; note: nearly all actives have a fitted effect of over 55% in size
# Target sequence (P10636 561-689 P618L limits assumed): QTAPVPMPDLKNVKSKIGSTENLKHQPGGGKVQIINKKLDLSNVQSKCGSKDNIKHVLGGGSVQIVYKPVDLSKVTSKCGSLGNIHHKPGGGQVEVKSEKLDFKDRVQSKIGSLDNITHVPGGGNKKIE
#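 K18 P301L tau (15 uM unlabeled/0.24 uM Alexa 594-labeled, final) + compound + heparin 20 uM final; 100 mM NaOAc pH 7; 6 hr 37 C; ThT 30 uM final added, 1 hr RT; FP ex 555/em 632 nm.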
# Tau fibril ThT = inhibitors of human tau fibril formation, thioflavin T binding; P10636; recombinant tau K18 P301L, heparin-induced fibrillization, ThT fluorescence; actives 2.1% (n = 270,000); AID 1460; Potency, µM (doses to about 57.4 µM), hits mostly inhibitors; note: nearly all actives have a fitted effect of over 55% in size
#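 In this qHTS, human K18 P301L tau is incubated with compound and heparin for 6 hr at 37 C, and Thioflavin T fluorescence then reports fibril load.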
# Tau fluor cs = counter-screen for tau fibril formation inhibitors; tau K18 P301L (four-repeat tau fragment) Alexa594 fluorescence, heparin fibrillization; Potency, µM (titrated, usually from 57.7 µM); actives 0.93% (n = 280,000); AID 1463; note: nearly all actives have a fitted effect of over 55% in size
#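 Human K18 P301L tau (15 uM unlabeled plus 0.24 uM Alexa 594-labeled, final) in 100 mM sodium acetate pH 7 was mixed with compound and 20 uM heparin and incubated 6 hr at 37 C.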
# A number is an active result; n = inactive; u = inconclusive; x = not tested or not shown; [ ] = remark or other dose. Unless noted, calls come from the whole dose curve; as a rule, active = well fitted curve in the direction sought with a large enough effect; inconclusive = small, poorly fitted or top-dose-only effect, or another doubt; inactive = no such curve, though single readings can be large; an effect the other way counts as inactive or inconclusive.
SMILES,PNC assembly inh,TRb-SRC2 inh,TexasRed fluor,Tau FP inhib,Tau fibril ThT,Tau fluor cs
CCOC(=O)c1ccc(Cl)c(NC(=O)c2ccc(-c3ccccc3)cc2)c1,n,n,n,n,n,n
CC(=O)Nc1ccc(S(=O)(=O)Oc2ccc3c(c2)C(C)=CC(C)(C)N3)cc1,-108.5,n,n,u,u,14.1µM[quencher]
Nc1cccc2nc3ccccc3cc12,-113,n,n,n,n,n
C/C(=N\NC(=O)COc1ccc(C)cc1[N+](=O)[O-])c1cccs1,x,n,n,n,u,n
O=C(Nc1ccc(F)cc1)Nc1ccc(N2CCCC2)c(S(=O)(=O)Nc2ccccc2Cl)c1,n,n,n,u,n,2.8µM[quencher]
Cc1nc(NCc2ccco2)c2c(C)c(C)sc2n1,n,n,n,n,n,n
CN/N=C(\Cc1nc2ccccc2[nH]1)c1ccc([N+](=O)[O-])cc1,x,n,n,n,13µM,u
CC(=O)N1CCCc2ccccc21,n,n,n,n,n,n
CC(C)(C)C(=O)Nc1ccc(-c2csnn2)cc1,x,n,n,n,n,n
Cc1c(C)[n+](=O)c2c(n1[O-])CCC2,n,n,n,n,n,n
Cc1ccc(CCN2C(=O)c3ccc(C(=O)O)cc3C2=O)cc1,x,n,n,x,x,x
CCCCOC(=O)c1c(C)oc2ccc(NS(=O)(=O)c3ccc4c5c(cccc35)C(=O)N4)cc12,n,n,n,n,u,16µM[quencher]
CCOc1ccc(-n2nc3ccc(NC(=O)c4cccc(F)c4)cc3n2)cc1,x,n,n,u,u,n
O=C(CSc1nccn1-c1ncc(C(F)(F)F)cc1Cl)c1ccc(Br)cc1,n,n,n,u,14µM,n
CC1CC(CC(=O)NNc2nc(-c3ccccc3)cs2)C(=O)O1 (stereo not drawn),x,n,n,n,n,n
CC[C@H](NC(C)C)[C@H](O)c1ccc(O)c(O)c1,x,n,n,x,x,x
CN(C)c1ccc(-c2nnn(CC(=O)N3c4ccccc4CCc4ccccc43)n2)cc1,u,n,n,u,n,n
Cc1ccc2nc(SCC(=O)NCc3ccco3)c(C#N)cc2c1,n,n,n,n,n,n
COC(=O)c1ccc(C2C(C(=O)OC(C)C)=C(C)N=C3SCCC(=O)N32)cc1 (stereo not drawn),-90,n,n,n,n,n
CC1=C(C(=O)OC(C)C)C(c2coc3ccccc3c2=O)C2=C(CCCC2=O)N1 (stereo not drawn),-81,n,n,n,n,n
C=CCn1c(SC(CCO)C(=O)NCc2ccco2)nc2sc3c(c2c1=O)CCC3 (stereo not drawn),n,n,n,n,n,n
COc1ccccc1/C=C/C=N/n1c(-c2n[nH]c3c2CCC3)n[nH]c1=S,x,n,n,n,u,u
CCCOc1ccc(NC(=O)CC2C(=O)N(C)C(=S)N2Cc2cccs2)cc1 (stereo not drawn),-119,n,n,n,n,n
CCN(C(=O)c1coc(=O)c(Br)c1)c1ccc2c(c1)OCO2,n,n,n,u,22µM,u
COc1cc(/C=N/NC(N)=O)c(Br)cc1OCC(=O)Nc1ccccc1C,n,n,n,n,u,n
SMILES,PNC assembly inh,TRb-SRC2 inh,TexasRed fluor,Tau FP inhib,Tau fibril ThT,Tau fluor cs
COc1ccc(CCNC(=O)CN(c2cccc([N+](=O)[O-])c2)S(C)(=O)=O)cc1,x,n,n,n,n,n
CC(=O)N1CCN(c2ccc(NC(=S)NC(=O)COc3ccc(C(C)(C)C)cc3)cc2)CC1,n,n,n,n,4µM,n
CC1C(=O)Nc2ccccc2N1C(=O)C1CC1 (stereo not drawn),n,n,n,n,n,n
Nc1c(-c2ccc(Cl)cc2)cnc2ncnn12,-109.4,n,n,n,n,n
Cc1cccc(N(CC(N)=O)C2SC(=O)NC2=O)c1 (stereo not drawn),-100,n,n,n,n,n
CCOC(=O)N1CCN(C(=O)c2c(N)no[n+]2[O-])CC1,x,n,n,u,25µM,n
COc1ccc2nc(NCCCNC(=O)c3cc(OC)c(OC)c(OC)c3)c(C#N)cc2c1,n,n,n,n,n,n
Nc1c(N2CCOCC2)cc(Cl)c2nonc12,n,u,n,u,16µM,n
CCOc1ccc(S(=O)(=O)N/N=C2/CCCC(=O)C2)cc1,u,n,n,n,n,n
Cc1nc(NC(=O)/C=C/c2ccccc2)sc1C(=O)Nc1ccc(Cl)cc1,n,n,n,n,n,n
CCOC(=O)c1c(CN(CC)CC)oc2ccc(OC)cc12,-100,n,n,n,n,n
Cc1ccccc1-c1cnn(-c2cccc([N+](=O)[O-])c2)c1N,x,n,n,n,n,n
O=C(Nc1ccc(Cl)c([N+](=O)[O-])c1)c1ccc(NCCCN2CCOCC2)c([N+](=O)[O-])c1,u,n,n,n,2.5µM,n
CC1(C)Cc2c(C#N)c(NCCCO)nc(-c3ccccc3)c2CO1,n,n,n,n,n,n
O=[N+]([O-])C1=CC=C2C(=NC3(CCCCC3)N2O)C1=NC1CCCCC1,n,n,n,n,u,n
CC(=O)OCC(=O)NCC(=O)c1c[nH]c2ccccc12,-100,n,n,n,n,n
Cc1ccccc1-n1c(C)nnc1SCC(=O)N1CC(=O)Nc2ccccc21,n,n,n,n,n,n
COc1ccc2nc(N3CCC(C)CC3)c(C#N)cc2c1,n,n,n,u,35.5µM,u
O=C1NC(c2ccccn2)Nc2sc3c(c21)CCC3 (stereo not drawn),n,n,n,u,20µM,n
O=C(CSc1nccn1-c1ccccc1)c1ccc(Cl)cc1,-100,n,n,n,n,n
O=S(=O)(c1ccc2nc(-c3ccccc3)[nH]c2c1)N1CCN(c2cccc(Cl)c2)CC1,n,n,n,u,n,u
Cc1cc(Nc2cccc(C(F)(F)F)c2)nc2ccc(NC(=O)c3ccc(N(C)C)cc3)cc12,x,n,n,n,3.5µM,3.5µM[quencher]
Cc1c(C(=O)O)oc2ccc(S(=O)(=O)NCc3ccc(F)cc3)cc12,n,n,n,n,n,n
Cc1cc(N2CCOCC2)c2c(N)cc(C)c(C)c2n1,n,n,n,n,u,n
Cn1cnnc1SCC(=O)c1cc2ccccc2oc1=O,n,n,n,u,28µM,u
Cc1ccccc1C1=CCN(c2ncc(NC(=O)c3ccc(Cl)cc3)cc2C(=O)O)CC1,x,n,n,u,14µM,n
